Results reported in PubChem BioAssay (Tox21).
Inconclusive results are not listed. The source made the active and inactive calls. Unless noted, the call rests on the fitted dose curve; in most records, active means well fitted curve in the direction sought with a large enough effect in the repeat runs; inconclusive means weak or mixed curves; inactive means no such curve, though single readings can be large; an effect the other way counts as inactive or inconclusive.

How the values were obtained:
[1] = qHTS assay for identifying genotoxic compounds that show differential cytotoxicity against isogenic chicken DT40 cell lines with known DNA damage response pathways - wild type cell line (AID 743012); conditions: DT40 wild type chicken cells viability, CellTiter-Glo, 40 h; series mostly up to 68.4 µM; further: nearly all actives have a fitted effect of over 60% in size
Outline: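 First, wild type DT40 cells were plated at 300 per well and equilibrated about 0.5 h at 37 C/5% CO2. Next, compounds in DMSO were added and exposure lasted 40 h. Finally, CellTiter-Glo was added for 30 min at room temperature and luminescence recorded.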

[2] = qHTS assay to identify small molecule antagonists of the androgen receptor (AR) signaling pathway - cell viability counter screen (AID 743033; further: nearly all actives have a fitted effect of over 45% in size); conditions: AR-bla HEK293 viability, CellTiter-Glo luminescence, 16 h; series mostly up to 58.5 µM
[3] = target: Androgen receptor (Homo sapiens) (UniProt P10275); assay: qHTS assay to identify small molecule antagonists of the androgen receptor (AR) signaling pathway (AID 743035; active means well fitted inhibition curve with a large enough effect in the signal ratio in the repeat runs, not every such curve was filed as active; the % refers to the signal ratio); conditions: HEK293 AR-UAS-bla, R1881-stimulated, beta-lactamase FRET, 16 h; series mostly up to 58.5 µM
Outline: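 Beta-lactamase FRET read (2 h RT incubation with LiveBLAzer B/G) following 16 h of compound plus R1881 treatment of AR-UAS-bla HEK293 cells, which had been pre-incubated 4 h at 37C.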

[4] = target: Androgen receptor (Homo sapiens) (UniProt P10275); assay: qHTS assay to identify small molecule agonists of the androgen receptor (AR) signaling pathway using the MDA cell line (AID 743040; further: nearly all actives have a fitted effect of over 20% in size); conditions: MDA-kb2 AR-luc cells, MMTV luciferase, 16 h; series mostly up to 70.3 µM
Outline: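 After a 5 h incubation at 37C and 0% CO2, MDA-kb2 reporter cells were dosed with compounds in DMSO and kept 16 h under the same conditions. Luciferase activity was then read as luminescence with ONE-Glo.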

[5] = qHTS assay to identify small molecule antagonists of the androgen receptor (AR) signaling pathway using the MDA cell line - cell viability counter screen (AID 743041; further: nearly all actives have a fitted effect of over 45% in size); conditions: MDA-kb2 viability, CellTiter-Fluor, 16 h, cells co-treated with R1881 androgen agonist; series mostly up to 70.3 µM
Outline: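 R1881-driven MDA-kb2 AR-luc cells, 3,000/well, were dosed with library compounds for 16 h; cell health came from CellTiter-Fluor fluorescence in the reporter wells.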

[6] = target: Androgen receptor (Homo sapiens) (UniProt P10275); assay: qHTS assay to identify small molecule antagonists of the androgen receptor (AR) signaling pathway using the MDA cell line (AID 743042; further: nearly all actives have a fitted effect of over 55% in size); conditions: MDA-kb2 AR-luc, MMTV luciferase, R1881 antagonist, 16 h; series mostly up to 70.3 µM
Outline: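 Antagonist mode: compounds plus R1881 agonist added to MDA-kb2 AR-luc cells, incubated 16 h at 37C. Luciferase reporter luminescence quantified, with multiplexed CellTiter-Fluor readout for cell viability.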

[7] = qHTS assay for identifying genotoxic compounds that show differential cytotoxicity against isogenic chicken DT40 cell lines with known DNA damage response pathways - Rev3 mutant cell line (AID 743014); conditions: chicken DT40 Rev3-/- viability, CellTiter-Glo, 40 h; series mostly up to 68.4 µM; further: nearly all actives have a fitted effect of over 55% in size
[8] = qHTS assay for identifying genotoxic compounds that show differential cytotoxicity against isogenic chicken DT40 cell lines with known DNA damage response pathways - Rad54/Ku70 mutant cell line (AID 743015); conditions: DT40 Rad54/Ku70 mutant viability, CellTiter-Glo, 40 h; series mostly up to 66.8 µM; further: nearly all actives have a fitted effect of over 60% in size
[9] = target: Androgen receptor (Homo sapiens) (UniProt P10275); assay: qHTS assay to identify small molecule agonists of the androgen receptor (AR) signaling pathway (AID 743036; active means well fitted activation curve with a large enough effect in the signal ratio in the repeat runs, with a control signal flat, not every such curve was filed as active; the % refers to the signal ratio); conditions: HEK293 AR-UAS-bla GripTite, beta-lactamase FRET ratio, 16 h; series mostly up to 62.4 µM
Outline: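 Cell-based FRET reporter assay: HEK293 line with a UAS-beta-lactamase construct, compounds added in DMSO, 16 h exposure at 37C, then 2 h substrate step at room temperature and fluorescence intensity read.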

Measured: Potency

Chain of Androgen receptor (Homo sapiens) (P10275 whole entry, looked up): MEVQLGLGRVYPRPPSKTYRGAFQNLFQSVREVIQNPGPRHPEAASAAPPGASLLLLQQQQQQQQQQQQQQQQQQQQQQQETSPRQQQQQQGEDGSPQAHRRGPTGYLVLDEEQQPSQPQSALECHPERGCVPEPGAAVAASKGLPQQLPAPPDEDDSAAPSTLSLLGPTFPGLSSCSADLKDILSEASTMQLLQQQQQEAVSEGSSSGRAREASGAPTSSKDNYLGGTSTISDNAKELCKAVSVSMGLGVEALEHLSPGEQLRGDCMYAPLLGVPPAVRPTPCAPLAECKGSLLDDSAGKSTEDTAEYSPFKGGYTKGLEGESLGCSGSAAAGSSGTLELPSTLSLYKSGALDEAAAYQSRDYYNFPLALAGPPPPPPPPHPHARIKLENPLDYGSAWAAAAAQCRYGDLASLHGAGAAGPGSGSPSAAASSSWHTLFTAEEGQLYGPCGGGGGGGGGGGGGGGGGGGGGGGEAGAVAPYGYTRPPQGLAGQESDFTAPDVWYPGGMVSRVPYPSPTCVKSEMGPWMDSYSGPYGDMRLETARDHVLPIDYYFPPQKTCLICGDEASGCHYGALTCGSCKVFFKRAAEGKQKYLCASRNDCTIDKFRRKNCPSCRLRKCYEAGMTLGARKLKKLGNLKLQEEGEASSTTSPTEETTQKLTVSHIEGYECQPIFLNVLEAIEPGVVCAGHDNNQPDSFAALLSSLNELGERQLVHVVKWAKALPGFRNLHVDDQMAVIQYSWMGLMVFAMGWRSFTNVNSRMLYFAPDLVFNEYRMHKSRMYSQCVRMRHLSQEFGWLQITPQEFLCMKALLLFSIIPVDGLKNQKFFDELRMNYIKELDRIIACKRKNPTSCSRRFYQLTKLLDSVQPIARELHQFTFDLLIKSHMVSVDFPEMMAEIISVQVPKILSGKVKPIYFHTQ

Cc1cc(C)c(/C=C2\C(=O)Nc3ccccc32)[nH]1
not listed: [7] | [8] | [9]
inactive: all other assays above

CC(C)OC(=O)C(O)(CC(=O)O)CC(=O)O
not listed: [1]
inactive: all other assays above

CC1=Nc2ccccc2C1(C)C
inactive: [1] | [2] | [5]

Cc1cc(C(C)(C)C)c(O)c(C)c1Cn1c(=O)n(Cc2c(C)cc(C(C)(C)C)c(O)c2C)c(=O)n(Cc2c(C)cc(C(C)(C)C)c(O)c2C)c1=O
inactive: [8] | [2] | [5]
